Mito fusion yeast = blocks mitochondrial division or promotes mitochondrial fusion | S. cerevisiae fusion-defective mutant growth rescue, CellTiterGlo 48 h | Potency, µM (titrated, usually from 46.1 µM), for inactives: at the top dose growth rescue (activation), usual class: activators | hit rate 0.23% among 320,000; note: % of control where 0% means no effect; nearly all actives have a fitted effect of over 45% in size
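Luminescent cell viability in 1536-well qHTS format served as the measure of rescued growth in ts fusion-mutant S. cerevisiae cultured on non-fermentable YPEG for 48 hours at 37C.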
TDP43 rescue = inhibitors of TDP-43 toxicity in yeast. TDP-43 expressing yeast growth rescue, BacTiter-Glo, 24 h. Potency, µM (highest dose often 46.1 µM), without a hit: top-dose growth rescue (activation), hits mostly activators. hit rate 1.8% among 410,000; note: % of control where 0% means no effect; nearly all actives have a fitted effect of over 50% in size
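Yeast cells expressing TDP-43 under galactose induction are exposed to compounds for 24 hr at 30 deg C. BacTiter-Glo luminescence measures growth, so protective compounds score as activators.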
FUS yeast rescue = suppressors of FUS proteinopathy in yeast. Potency, µM (top dose mostly 76.6 µM), most hits filed as activators. S. cerevisiae FUS-expressing, growth rescue, OD600, 24 h. hit rate 0.24% among 390,000;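 note: plate controls were DMSO vehicle for no effect and reference control for full effect; nearly all actives have a fitted effect of over 55% in size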
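FUS-expressing yeast, raffinose-pregrown, induced in 2% galactose minimal medium at OD 0.005; compounds in a dilution series, 24hr at 30C. Growth restoration read as absorbance at 600 nm. CP55940 positive control, DMSO negative.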
Abeta yeast res = A-beta toxicity reversal in yeast. yeast expressing A-beta42, growth rescue, OD600, 48 h; response scale: 0% DMSO, 100% iron-clioquinol control. hit rate 0.063% among 410,000. Potency, µM (doses to about 46.1 µM), actives largely listed as activators; note: nearly all actives have a fitted effect of over 55% in size
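Yeast A-beta toxicity model in growth medium with pinned compounds, 48 h at 30 C; growth read as absorbance at 600 nm. Normalized to FeCl3/clioquinol equimolar mix (positive) and DMSO (negative).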
aSyn yeast inh = inhibitors of alpha-synuclein toxicity in yeast. Yeast expressing alpha-synuclein, growth rescue, BacTiter-Glo, 24 h. Potency, µM (doses to about 46.1 µM), inactives show at the highest dose growth rescue (activation), hits mostly activators. hit rate 0.14% among 370,000. AID 652106; note: % of control where 0% means no effect; nearly all actives have a fitted effect of over 65% in size
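Readout is rescue of growth in alpha-synuclein-expressing yeast, so inhibitors of toxicity appear as activators. Growth after 24 hr at 30 deg C in galactose medium is quantified by luminescence.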
* marks the source's active call; other numbers are inactive results; i = inactive; ? = inconclusive; / = no result given. In the library only some 2.2% were active in any assay of this set; here they are far more common. Calls come from the whole dose curve; as a rule, active = well fitted curve in the direction sought with a large enough effect; inconclusive = small, poorly fitted or top-dose-only effect, or another doubt; inactive = no such curve, though single readings can be large; an effect the other way counts as inactive or inconclusive. Potency is the fitted concentration of half-maximal effect.

SMILES	Mito fusion yeast	TDP43 rescue	FUS yeast rescue	Abeta yeast res	aSyn yeast inh
Cc1cc(-c2cccc([N+](=O)[O-])c2)nc2ccccc12	-3%	11µM*	i	i	-2%
Cc1nc(-c2ccc(F)cc2)sc1CCNC(=O)c1ccccc1C(F)(F)F	/	13µM*	i	i	/
O=C(Nc1ccc(Cl)c(Cl)c1)N(Cc1c[nH]c2ccccc12)C1CCCCC1	/	?	i	i	/
Cc1sc2nc(CSc3ccccc3)nc(N3CCOCC3)c2c1C	20%	11µM*	i	i	0%
Cc1cc(F)ccc1S(=O)(=O)Nc1ccccc1C(=O)N1CCCC1	2%	15%	i	i	4.5µM*
Cc1ccc(Cc2c(-c3ccco3)nc3c4ccccc4ccn23)cc1	/	0%	i	i	13µM*
Cc1cc(C)cc(NC(=S)/N=C(\N)Nc2nc(C)c3ccccc3n2)c1	25%	16µM*	/	i	0%
N#Cc1cccnc1N1CCN(C(=O)c2ccc3c(c2)S(=O)(=O)c2ccccc2C3=O)CC1	/	-18%	i	i	0%
CCCCCCCCN1C(=O)[C@H](CC(=O)NCCCOC)C[C@@]2(C(=O)OCC)CCCC=C12	/	0%	13µM*	i	9%
CSc1ccc(CCNC(=O)CCc2c(C)nc3c(-c4ccccc4)c(C)nn3c2C)cc1	/	?	i	i	/
Cc1cnc(NC(=O)CSc2nc3ccccc3s2)s1	5%	14µM*	i	i	4%
Cc1ccc(C)c(Nc2nc(NCc3ccco3)nc3nccnc23)c1	/	/	/	/	-1%
O=C1C(Cc2ccccc2)Nc2ncnc(N3CCc4ccccc4C3)c2N1Cc1ccc(Cl)cc1 (stereo not drawn)	10µM*	6%	?	i	15%
Cc1ccc(NC(=O)C(Cc2ccccc2)n2cccc2)cc1 (stereo not drawn)	10%	14%	i	i	2%
Clc1ncnc2scc(-c3ccccc3)c12	-1%	19%	i	i	15%
CN(C(=O)c1ccc(NC(=O)Cc2cccc(NC(=O)C3CCCN(C(=O)C4CCCCC4)C3)c2)cc1)C1CCCC1 (stereo not drawn)	3%	10%	28µM*	i	-2%
Cc1ccc(O)c(Nc2nc3ccccc3c3nncn23)c1	/	25%	i	i	/
COc1ccccc1C/C(N)=N/OC(=O)c1cccc([N+](=O)[O-])c1C	-13%	20µM*	i	i	-56%
CC1(C)CC(NCc2ccccc2)=CC(=S)N1	/	26%	i	i	-2%
Cc1ccc(C2c3[nH]c4ccccc4c3CCN2C(=O)Nc2ccc(C)c(C)c2)cc1 (stereo not drawn)	/	-15%	?	i	/
CCN(C(=O)c1cc2c(Cl)nc3ccccc3c2s1)c1cccc(Cl)c1	/	8%	i	i	/
Cc1ccccc1OCCC(=O)Nc1ccc(F)c(Cl)c1	21%	14µM*	i	i	-5%
CC(C)c1ccccc1OCCNC(=O)c1cncc(Br)c1	4%	20µM*	i	i	14%
Cc1nn(Cc2ccccc2Cl)c(C)c1C(=O)NC1=NCCS1	11%	14%	i	i	-13%
O=S(=O)(CCSc1nc2ccccc2o1)c1nc2ccccc2s1	-2%	11µM*	i	i	-18%
COc1cc2c(cc1OC)C(C)N(C(=O)c1cccc([N+](=O)[O-])c1)CC2 (stereo not drawn)	2%	13µM*	i	i	22µM*
CCOc1ccccc1OCCCC(=O)N1CCN(S(=O)(=O)c2ccc(Cl)cc2)CC1	2%	14%	i	i	1%
Cc1nc2ccc(NC(=O)COc3ccccc3)cc2s1	-34%	?	i	i	-68%

Screens (PubChem)
